Laboratory results reported in the supplement of paper PMC9262897, “Low-cost anti-mycobacterial drug discovery using engineered E. coli” (Nature Communications, 2022).
Counter-ions that a name gives are not always drawn. ± gives the standard deviation of the averaged measurements.

What was measured:
Assay in all cases: growth (OD600 after 10 h); higher = more growth (less inhibition)
[1] = system: E. coli TESEC Alr+ wild-type control; conditions: compound 0.1 mM; raw OD600 reference: median of DMSO wells 0.241, cell-free background 0.041
Description: (§1)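 TESEC Mtb Alr E. coli, or the Alr+ wild-type control, in 384-well plates with Prestwick library compounds at 0.1 mM and 1% DMSO, across arabinose induction levels of 1E3 to 1E7 nM. Growth is read as OD600 after 10 h at 37 °C in triplicate biological replicates.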

E. coli TESEC Mtb Alr [2] = conditions: compound 0.1 mM
Description: as §1

E. coli TESEC Mtb Asd = conditions: compound 0.1 mM
Description: (§2)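 TESEC E. coli strains in which the native enzyme is deleted and replaced by arabinose-inducible Mtb Asd, DapB, CysH or TrpD, each grown in its selective medium. Strains were screened against the Prestwick library at 0.1 mM and 1% DMSO in 384-well format at low and high arabinose induction. Growth is read as OD600 after 10 h in triplicate.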

E. coli TESEC Mtb DapB = conditions: compound 0.1 mM
Description: as §2

E. coli TESEC Mtb Alr [3] = conditions: compound 0.1 mM; remark: listed apart in the source
Description: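 TESEC Mtb Alr E. coli (ΔaraC ΔtolC ΔentC Δalr ΔdadX, arabinose-inducible Mtb Alr) or the Alr+ wild-type control strain, grown in defined M9-fructose medium without D-alanine in 96-well plates with Prestwick library compounds at 0.1 mM and 1% DMSO. Low Alr induction is 0.1 µM arabinose and high induction is 10 mM arabinose.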

[4] = arabinose 1000 nM, raw OD600 reference: median of DMSO wells 0.294, cell-free background 0.041
[5] = arabinose 10000 nM, raw OD600 reference: median of DMSO wells 0.264, cell-free background 0.041
[6] = arabinose 100000 nM, raw OD600 reference: median of DMSO wells 0.201, cell-free background 0.041
[7] = arabinose 1000000 nM, raw OD600 reference: median of DMSO wells 0.193, cell-free background 0.041
[8] = arabinose 10000000 nM, raw OD600 reference: median of DMSO wells 0.146, cell-free background 0.041
[9] = arabinose induction (level): High, raw OD600 reference: median of DMSO wells 0.331, cell-free background 0.041
[10] = arabinose induction (level): Low, raw OD600 reference: median of DMSO wells 0.417, cell-free background 0.041
[11] = arabinose induction (level): High, raw OD600 reference: median of DMSO wells […], cell-free background 0.041
[12] = arabinose induction (level): Low, raw OD600 reference: median of DMSO wells 0.227, cell-free background 0.041
[13] = arabinose 100 nM, raw OD600 reference: median of DMSO wells 0.413, cell-free background 0.052
[14] = arabinose 10000000 nM, raw OD600 reference: median of DMSO wells […], cell-free background 0.052

| Structure (SMILES) | growth [1] | growth (E. coli TESEC Mtb Alr [2]; [4]) | growth (E. coli TESEC Mtb Alr [2]; [5]) | growth (E. coli TESEC Mtb Alr [2]; [6]) | growth (E. coli TESEC Mtb Alr [2]; [7]) | growth (E. coli TESEC Mtb Alr [2]; [8]) | growth (E. coli TESEC Mtb Asd; [9]) | growth (E. coli TESEC Mtb Asd; [10]) | growth (E. coli TESEC Mtb DapB; [11]) | growth (E. coli TESEC Mtb DapB; [12]) | growth (E. coli TESEC Mtb Alr [3]; [13]) | growth (E. coli TESEC Mtb Alr [3]; [14]) |
| --- | --- | --- | --- | --- | --- | --- | --- | --- | --- | --- | --- | --- |
| CC(C)[N+](C)(CCC(C(N)=O)(c1ccccc1)c1ccccc1)C(C)C [Isopropamide iodide] | 0.211 ± 0.003 | 0.285 ± 0.0086 | 0.248 ± 0.0032 | 0.199 ± 0.015 | 0.147 ± 0.0039 | 0.142 ± 0.0052 | 0.268 ± 0.036 | 0.41 ± 0.036 | 0.211 ± 0.025 | 0.201 ± 0.0096 | 0.399 ± 0.025 | 0.331 ± 0.013 |
| CCOC(=O)c1cncn1[C@H](C)c1ccccc1 [Etomidate] | 0.202 ± 0.0032 | 0.244 ± 0.0088 | 0.275 ± 0.013 | 0.214 ± 0.03 | 0.181 ± 0.01 | 0.14 ± 0.0078 | 0.43 ± 0.029 | 0.378 ± 0.076 | 0.225 ± 0.019 | 0.228 ± 0.013 | 0.41 ± 0.0073 | 0.341 ± 0.0035 |
| CCn1cc(C(=O)O)c(=O)c2cc3c(cc21)OCO3 [Oxolinic acid] | 0.0726 ± 0.0019 | 0.05577 ± 0.00049 | 0.0509 ± 0.00026 | 0.0646 ± 0.0014 | 0.0934 ± 0.0036 | 0.123 ± 0.0027 | 0.156 ± 0.011 | 0.149 ± 0.011 | 0.194 ± 0.0098 | 0.208 ± 0.054 | 0.0698 ± 0.0013 | 0.0582 ± 0.0011 |
| C[N+]1([O-])[C@@H]2C[C@@H](OC(=O)[C@H](CO)c3ccccc3)C[C@H]1[C@@H]1O[C@@H]12 (some centres not stated) [Scopolamin-N-oxide hydrobromide] | 0.262 ± 0.013 | 0.3 ± 0.013 | 0.28 ± 0.0081 | 0.24 ± 0.027 | 0.19 ± 0.0068 | 0.165 ± 0.0072 | 0.334 ± 0.068 | 0.408 ± 0.035 | 0.221 ± 0.012 | 0.257 ± 0.025 | 0.411 ± 0.021 | 0.347 ± 0.018 |
| CN1[C@@H]2CC[C@H]1C[C@@H](OC(=O)C(CO)c1ccccc1)C2 (some centres not stated) [Atropine sulfate monohydrate] | 0.234 ± 0.0026 | 0.299 ± 0.0088 | 0.25 ± 0.0043 | 0.253 ± 0.012 | 0.182 ± 0.0059 | 0.149 ± 0.011 | 0.339 ± 0.053 | 0.421 ± 0.081 | 0.199 ± 0.015 | 0.247 ± 0.019 | 0.41 ± 0.019 | 0.357 ± 0.014 |
| COc1ccc2c(c1)[C@]13CCCC[C@@H]1[C@H](C2)N(C)CC3 [Dextromethorphan hydrobromide monohydrate] | 0.1976 ± 0.0013 | 0.25 ± 0.005 | 0.255 ± 0.0068 | 0.2 ± 0.027 | 0.154 ± 0.0044 | 0.142 ± 0.002 | 0.168 ± 0.015 | 0.29 ± 0.045 | 0.17 ± 0.015 | 0.232 ± 0.031 | 0.42 ± 0.006 | 0.355 ± 0.015 |
| C=CCC1(CC(C)C)C(=O)NC(=O)NC1=O [Butalbital] | 0.2428 ± 0.002 | 0.282 ± 0.011 | 0.276 ± 0.0052 | 0.198 ± 0.012 | 0.211 ± 0.0091 | 0.149 ± 0.0019 | 0.407 ± 0.1 | 0.3 ± 0.074 | 0.218 ± 0.021 | 0.24 ± 0.015 | 0.395 ± 0.0067 | 0.37 ± 0.0073 |
| CC(C)c1cccc(C(C)C)c1O [Propofol] | 0.245 ± 0.0043 | 0.309 ± 0.017 | 0.255 ± 0.0092 | 0.202 ± 0.0052 | 0.175 ± 0.0063 | 0.144 ± 0.0055 | 0.441 ± 0.024 | 0.439 ± 0.03 | 0.212 ± 0.011 | 0.236 ± 0.028 | 0.389 ± 0.01 | 0.328 ± 0.0056 |
| NCCc1c[nH]c2ccc(O)cc12 [Serotonin hydrochloride] | 0.231 ± 0.013 | 0.297 ± 0.011 | 0.269 ± 0.0069 | 0.198 ± 0.036 | 0.201 ± 0.0049 | 0.145 ± 0.0029 | 0.361 ± 0.022 | 0.405 ± 0.091 | 0.209 ± 0.011 | 0.237 ± 0.0078 | 0.407 ± 0.02 | 0.338 ± 0.054 |
| Cc1cccc(C)c1NC1=NCCCS1 [Xylazine] | 0.236 ± 0.0094 | 0.284 ± 0.0052 | 0.247 ± 0.0072 | 0.208 ± 0.029 | 0.169 ± 0.0055 | 0.137 ± 0.006 | 0.298 ± 0.051 | 0.34 ± 0.11 | 0.209 ± 0.016 | 0.226 ± 0.022 | 0.424 ± 0.0078 | 0.352 ± 0.023 |
| CCC1(CC)C(=O)C=CNC1=O [Pyrithyldione] | 0.223 ± 0.0058 | 0.295 ± 0.026 | 0.289 ± 0.0059 | 0.207 ± 0.017 | 0.2322 ± 0.0018 | 0.152 ± 0.0058 | 0.398 ± 0.047 | 0.438 ± 0.018 | 0.205 ± 0.014 | 0.23 ± 0.01 | 0.389 ± 0.009 | 0.398 ± 0.025 |
| NC(=O)OCCCc1ccccc1 [Phenprobamate] | 0.219 ± 0.0026 | 0.274 ± 0.0083 | 0.258 ± 0.011 | 0.183 ± 0.018 | 0.192 ± 0.012 | 0.138 ± 0.0065 | 0.31 ± 0.11 | 0.323 ± 0.063 | 0.197 ± 0.023 | 0.215 ± 0.024 | 0.421 ± 0.011 | 0.352 ± 0.02 |
| C=C1C[C@@H]2[C@H](CC[C@]3(C)C(=O)CC[C@@H]23)[C@@]2(C)C=CC(=O)C=C12 [Exemestane] | 0.113 ± 0.0025 | 0.1298 ± 0.0011 | 0.165 ± 0.0017 | 0.108 ± 0.0018 | 0.0722 ± 0.0026 | 0.0997 ± 0.0036 | 0.0993 ± 0.0088 | 0.147 ± 0.023 | 0.112 ± 0.0048 | 0.109 ± 0.0022 | 0.379 ± 0.039 | 0.129 ± 0.019 |
| CN(C)[C@@H]1C(=O)C(C(N)=O)=C(O)[C@@]2(O)C(=O)C3=C(O)c4c(O)cccc4[C@@](C)(O)[C@H]3[C@H](O)[C@@H]12 [Oxytetracycline dihydrate] | 0.0451 ± 0.0028 | 0.0424 ± 0.00089 | 0.0418 ± 0.00081 | 0.044 ± 0.0021 | 0.0421 ± 0.0003 | 0.04303 ± 0.00012 | 0.0563 ± 0.0015 | 0.0587 ± 0.0032 | 0.0531 ± 0.00076 | 0.0536 ± 0.0012 | 0.0627 ± 0.0022 | 0.0555 ± 0.003 |
| O=c1[nH]oc2c1CCNC2 [THIP Hydrochloride] | 0.26 ± 0.0053 | 0.316 ± 0.0096 | 0.266 ± 0.0055 | 0.2 ± 0.019 | 0.194 ± 0.014 | 0.136 ± 0.0034 | 0.262 ± 0.035 | 0.433 ± 0.04 | 0.2018 ± 0.0015 | 0.238 ± 0.014 | 0.41 ± 0.013 | 0.349 ± 0.018 |
| CNC(=O)Oc1ccc2c(c1)[C@]1(C)CCN(C)[C@@H]1N2C [Eserine hemisulfate salt] | 0.229 ± 0.0049 | 0.289 ± 0.0076 | 0.251 ± 0.003 | 0.203 ± 0.025 | 0.184 ± 0.0065 | 0.139 ± 0.008 | 0.328 ± 0.037 | 0.408 ± 0.048 | 0.187 ± 0.015 | 0.206 ± 0.0057 | 0.409 ± 0.017 | 0.366 ± 0.01 |
